GPT2 inh: Primary qHTS assay for inhibitors of Glutamate pyruvate transaminase 2 (GPT2); Alanine aminotransferase 2 (Homo sapiens), Q8TD30; Recombinant GPT2, coupled pyruvate oxidase/HRP Amplex Red fluorescence; Potency, µM (series often up to 57.7 µM), actives largely listed as inhibitors; hit rate 0.25% among 100,000; note: nearly all actives have a fitted effect of over 60% in size
Target sequence (Q8TD30 whole entry, looked up): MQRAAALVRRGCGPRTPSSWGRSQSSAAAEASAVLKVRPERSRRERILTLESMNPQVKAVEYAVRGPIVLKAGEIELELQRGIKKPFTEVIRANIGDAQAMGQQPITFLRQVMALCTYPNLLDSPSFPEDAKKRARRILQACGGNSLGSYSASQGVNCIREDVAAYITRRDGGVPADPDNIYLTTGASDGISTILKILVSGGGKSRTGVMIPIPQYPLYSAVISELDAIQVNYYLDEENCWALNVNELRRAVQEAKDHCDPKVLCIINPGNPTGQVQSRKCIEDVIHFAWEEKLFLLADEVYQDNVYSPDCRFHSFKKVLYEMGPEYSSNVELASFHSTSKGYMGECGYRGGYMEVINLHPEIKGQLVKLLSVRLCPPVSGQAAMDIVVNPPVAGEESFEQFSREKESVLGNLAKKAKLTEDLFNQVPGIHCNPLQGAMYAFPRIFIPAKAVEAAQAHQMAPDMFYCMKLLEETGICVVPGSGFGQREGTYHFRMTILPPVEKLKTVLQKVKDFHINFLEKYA
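GPT2 10ng/uL, a-KG 250uM, L-Ala 2mM, HEPES pH7.5 + 0.0001% Tween; 30 min RT. Then Amplex mix (PO/HRP/ThPP), 30 min RT dark, fluorescence. AOA 50uM used as positive control.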
NIH3T3 tox: Cytotoxic Profiling in NIH 3T3 Cell Line of Diverse Libraries Using Quantitative High-Throughput Screening; NIH 3T3 viability, CellTiter-Glo ATP luminescence, 48-72 h; Potency, µM (series often up to 96.7 µM), usual class: inhibitors; hit rate 4.3% among 94,000; AID 1345082, 2018; note: nearly all actives have a fitted effect of over 55% in size
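First NIH 3T3 cells are plated at 400 cells/well; next compound is pinned in; then plates incubate 48 or 72 hr at 37 °C; finally CellTiter-Glo is added and luminescence read after 10 min.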
FLuc inh: Firefly luciferase inhibition profiling of diverse chemical library using quantitative high-throughput screening; Luciferin 4-monooxygenase (Photinus pyralis), P08659; purified P. pyralis luciferase, luminescence, biochemical; Potency, µM (series often up to 115 µM), most hits filed as inhibitors; hit rate 2.5% among 76,000; AID 1347043, 2019; note: nearly all actives have a fitted effect of over 65% in size
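Luminescence read by CCD imager after adding enzyme (10nM final) to wells holding compound, titrated in qHTS. Substrates 10uM each D-luciferin and ATP; buffer 50mM Tris acetate pH 7.5, 10mM Mg acetate, Tween-20, BSA.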
NPR1 antag: Natriuretic polypeptide receptor (hNpr1) antagonism - Primary qHTS; HEK293 hNpr1 GloSensor cGMP, ANP-stimulated luminescence; Potency, µM (doses to about 46.3 µM), hits mostly inhibitors; hit rate 1.6% among 76,000; calls by dose curve; note: nearly all actives have a fitted effect of over 60% in size
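Compound pre-incubated 30 min at room temperature on GloSensor-loaded HEK293 cells stably carrying hNpr1 and the pGS-40F cGMP biosensor. Stimulation uses hNppA at 0.1 nM final; luminescence is taken at baseline and 20 min post-agonist.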
HEK293 tox: Cytotoxic Profiling in HEK 293 Cell Line of Diverse Libraries Using Quantitative High-Throughput Screening. HEK 293 viability, ATP luminescence (CellTiter-Glo), 48-72 h. Potency, µM (titrated, usually from 115 µM), hits mostly inhibitors. hit rate 6.6% among 94,000. AID 1345083, 2018; note: nearly all actives have a fitted effect of over 60% in size
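ATP-coupled CellTiter-Glo luminescence served as viability read-out, recorded 10 min after reagent addition at room temperature. HEK 293 cells, 250 cells/well, had been incubated with pintool-transferred compound for 48 or 72 hr at 37 degree Celsius.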
A number is an active result; n = inactive; u = inconclusive; x = no result shown. Compounds with a hit are over-represented: about 10% of the library has one in this group of screens. Unless noted, calls come from the whole dose curve; as a rule, active = well fitted curve in the direction sought with a large enough effect; inconclusive = small, poorly fitted or top-dose-only effect, or another doubt; inactive = no such curve, though single readings can be large; an effect the other way counts as inactive or inconclusive.

SMILES | GPT2 inh | NIH3T3 tox | FLuc inh | NPR1 antag | HEK293 tox
COC[C@@H]1CNC[C@H]1c1nc(C)no1 | n | n | n | n | 89µM
O=C(NCc1cccc(F)c1)c1nc2c(o1)CCN(Cc1cccc(Cl)c1)CC2 | n | u | n | u | u
CCn1cc(C(CC(=O)N2CCC(C)CC2)c2cccc(Cl)c2)c2ccccc21 (stereo not given) | n | u | n | n | 40µM
Cc1ccc(OCc2nc(C3CCCCN3C(=O)NC3CCCCC3)no2)cc1 (stereo not given) | n | u | x | x | u
CC(C)c1ccc(CC(=O)N2CCCc3ncc(C(=O)Nc4ccn(C)n4)cc32)cc1 | n | u | n | n | 89µM
CCn1ccc(C(=O)N2c3ccccc3CC2c2nc(C(C)C)no2)n1 (stereo not given) | n | n | 40µM | n | u
Cc1nn2c(c1-c1ccccc1C(C)C)N(C(=O)CCc1cccnc1)CCC2 | n | u | n | n | n
O=C(NCCc1ccc(Cl)cc1)C1CCCCN1Cc1ccc(-c2ccsc2)cc1 (stereo not given) | n | 25.1µM | x | x | 39.8µM
CC(C)CCN1CCC2(COc3ccccc3C(=O)N2)C1 (stereo not given) | n | 100µM | n | n | u
O=C(c1nnc(COc2ccc(F)c(F)c2)n1-c1ccccc1)N1CCC[C@@H]1c1cccc(F)c1 | n | 10µM | n | n | u
CCOC(=O)[C@@H]1CN(C(=O)c2ccc(F)cc2)[C@H]2c3ccccc3O[C@@H]12 | x | u | x | x | n
Cc1nn(-c2ccccc2)c2c1C(C)N(C1CN(C(=O)c3ccc(Cl)cc3)C1)C2=O (stereo not given) | x | n | x | x | n
COc1ccccc1Nc1ccnc(N2CCN(C(=O)c3ccccc3)CC2)n1 | n | 35µM | x | x | u
COc1ccc(C(=O)N2CCC(Cc3nc(C(C)C)no3)CC2)cc1 | n | u | n | u | u
c1ccc(-c2csc(CCNc3nccc(-c4ccccn4)n3)n2)cc1 | n | u | u | u | u
OC(c1cccc(C(F)(F)F)c1)c1nc(Nc2cccnc2)n[nH]1 (stereo not given) | n | n | n | n | u
CC1=C[C@@H](CNCc2ccccn2)[C@H](C(C)C)C[C@H]1Cc1nnc(-c2ccccc2)o1 | n | u | n | u | 79µM
CC(=O)N1CCC([C@@H]2CN(Cc3ccc(F)cc3Cl)C[C@H]2CO)CC1 | n | n | n | n | n
O=[S+]1([O-])CCN(Cc2ccc(-c3cnc4c(OCc5ccccc5)nccn34)cc2)CC1 | u | 22µM | u | 11µM | 35µM
O=C(NCCc1ccc(Cl)cc1)c1ccc2nnc(C3CCCC3)n2c1 | n | 35µM | x | x | u
COc1ncccc1-c1cnc2[nH]cc(CC(=O)Nc3ccccc3)c2c1 | n | 40µM | n | u | u
Cc1noc(C)c1-c1cc2cc(C(C)C)oc2c(NC(C)C)n1 | n | 79µM | n | n | 89µM
Cc1noc(-c2cccn3c(CNC(=O)c4ccccc4)nnc23)n1 | n | n | n | n | n
COCCNC(=O)c1cc(-c2ccccc2OC)c2nncn2n1 | n | n | x | x | n
CCc1ccc(NC(=O)c2ccc3c(c2)N(CC)C2CCCCCN2C3=O)cc1 (stereo not given) | n | 28µM | u | n | 18µM
Cc1nn(-c2ccccc2)c2c1C(C(C)C)N(C1CCN(C(=O)c3ccccc3)CC1)C2=O (stereo not given) | x | u | x | x | 45µM
O=C(NC1CCCCC1)N1CCC(c2nc(C3CCOCC3)no2)CC1 | n | n | n | n | n
CC(=O)NCc1nnc2n1C(C(=O)NCc1ccccc1F)CC2 (stereo not given) | n | n | x | x | n
CCn1nc(C)cc1C(=O)N1Cc2cnn(Cc3ccc(F)cc3)c2C1 | n | n | n | n | u
